Compound activity: PubChem BioAssay, several laboratories
S1P2 antag: S1P2 (human) receptor antagonism; cell-based S1P2 antagonist assay, inhibition at 5 uM; inhibition, % at 5 µM; 0.21% of 97,000 active; in the data active = inhibition above about 45%;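 also: CRE beta-lactamase reporter cells expressing human S1P2 stimulated with S1P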
Target sequence (O95136 whole entry, looked up): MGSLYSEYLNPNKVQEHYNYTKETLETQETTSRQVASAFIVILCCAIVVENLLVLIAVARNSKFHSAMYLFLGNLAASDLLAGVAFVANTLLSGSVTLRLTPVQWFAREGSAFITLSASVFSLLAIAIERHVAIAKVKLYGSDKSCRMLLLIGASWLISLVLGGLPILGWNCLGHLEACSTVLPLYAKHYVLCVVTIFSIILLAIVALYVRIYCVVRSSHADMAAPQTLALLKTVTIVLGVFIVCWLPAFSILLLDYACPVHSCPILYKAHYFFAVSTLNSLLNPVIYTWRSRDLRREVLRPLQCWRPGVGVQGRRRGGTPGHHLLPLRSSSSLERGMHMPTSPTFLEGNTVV
GALR2 ag: agonists of human galanin receptor 2 (GALR2); O43603; activation, % (concentration not given with the values); 0.48% of 140,000 active; AID 803; GALR2-expressing cells, agonist activation read-out; in the data active = activation above about 5%, passing the limit was not always enough
GALR2 blocker: GALR2 (human) receptor antagonism | GALR2-expressing cells, antagonist mode | inhibition, % at 4 µM | 0.39% of 140,000 active | AID 828; in the data active = inhibition above about 27%;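 also: cells stimulated with galanin 1-16 at roughly its EC80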
MRP reversal: reverses drug resistance mediated by MRP. H69AR cells + 2 uM doxorubicin, CellTiter-Glo, 72 h. differential viability (reversal), % at 10 µM. 0.04% of 85,000 active. AID 602;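 active = viability drop by adding the cancer drug above about 55%, with treated viability meeting a 40% cutoff, limit read from the data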;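 also: larger differential means the compound sensitizes cells more to doxorubicin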
MRP-1 activ: activates MRP-1; H69AR cells + doxorubicin, viability rescue, CellTiter-Glo; viability increase, % at 10 µM; 0.61% of 140,000 active;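 active = viability gain under doxorubicin at or above a set limit, the compound median plus 3 SD, cut at about 4.7% in these data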;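 also: MRP-1 overexpressing cells given doxorubicin 25 µM after compound pretreatment; 18-22 h compound pretreatment then 72 h with doxorubicin before readout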
S1P2 ag: activates the human S1P2 receptor; S1P2-expressing cell line, agonist reporter read-out; activation, % at 4.5 µM; 0.46% of 97,000 active; AID 729; in the data active = activation above about 16%
Hits are given with their value; i = inactive; nt = not tested or not shown. Most compounds without a hit are left out; they make up all but 1.7% or so of the library.

SMILES | S1P2 antag | GALR2 ag | GALR2 blocker | MRP reversal | MRP-1 activ | S1P2 ag
CCc1nccn1S(=O)(=O)c1cc(C)c(OC)cc1C | i | i | i | i | i | 16
CCCCCc1c(C)c(C#N)c2nc3ccccc3n2c1-n1ccnc1C | i | i | i | nt | i | i
CC(=O)Nc1nc(C)c(Oc2ccc(Cl)cc2Cl)c(=O)[nH]1 | i | i | i | i | 32 | i
O=C1CC(N2CCC(c3nc4ccccc4o3)CC2)C(=O)N1c1cc(Cl)cc(Cl)c1 (configuration not stated) | i | i | i | i | 8.2 | i
C/C(=N\NC(=O)c1nonc1N)c1cccs1 | nt | i | i | nt | i | nt
COc1ccc(C(=O)NC(C(=O)NCC(=O)Nc2c(C)cccc2C)C(C)C)cc1 (configuration not stated) | nt | i | i | nt | i | nt
COc1ccc(S(=O)(=O)Nc2nc3ccccc3nc2NCc2ccc3c(c2)OCO3)cc1 | nt | i | i | nt | i | nt
Cc1csc(NC(=O)c2cc3c(C)nn(Cc4ccccc4Cl)c3s2)n1 | nt | i | i | nt | 5.0 | nt
O=C(N/N=C/C=C/c1ccco1)/C(=C/c1ccccc1)NC(=O)c1ccccc1 | nt | i | i | nt | i | nt
Cc1ccc(C(=O)N/C(=C\c2ccc(-c3ccc([N+](=O)[O-])cc3)o2)C(=O)NC2CCS(=O)(=O)C2)cc1 (configuration not stated) | nt | i | i | nt | i | nt
CC(O)(CS(=O)(=O)Cc1ccccc1)C(=O)Nc1ccc(C(F)(F)F)cc1 (configuration not stated) | i | i | i | nt | 7.9 | i
CCc1cc2c(CN3CCN(C)CC3)cc(=O)oc2cc1O | i | i | i | i | i | i
Cc1ccc(N/N=C(\C#N)C(N)=S)c(C)c1 | nt | i | i | nt | 8.2 | nt
COc1cc(OC)cc(C(=O)Nn2c(C)nc3ccccc3c2=O)c1 | i | i | i | i | i | i
CCOC(=O)Nc1ccc(C)cc1C | i | i | i | i | i | i
COc1ccc(C(=O)NCc2ccccc2)cc1S(=O)(=O)N1CCCc2ccccc21 | i | i | i | nt | 5.4 | i
CN1C(=O)CSc2ccc(NC(=O)Nc3ccccn3)cc21 | 51.5 | i | i | i | i | i
COc1ccc(-c2cc(N)n(S(=O)(=O)c3c(F)c(F)c(F)c(F)c3F)n2)cc1OC | i | i | 28 | i | i | i
COCCSc1ccccc1C(=O)Nc1cc(C)ccn1 | nt | i | i | nt | i | nt
COc1cc(/C=N/NC(=O)C23CC4CC(CC(C4)C2)C3)cc(Br)c1O | nt | i | i | nt | 13.7 | nt
CCOC(=O)C1=C(C)NC(C)=C(C(=O)OC)C1c1cccc(Cl)c1Cl (configuration not stated) | nt | i | i | i | i | nt
CC(C)CN(C(=O)CSc1nncs1)c1c(N)n(CC(C)C)c(=O)[nH]c1=O | i | i | i | i | i | i
O=C(CCSCc1ccc(Cl)cc1)NC1CCCC1 | nt | i | i | nt | i | nt
COc1ccccc1CNC(=O)C1(c2ccc(Cl)cc2)CC1 | nt | i | i | nt | i | nt
O=C(CNC(=O)c1ccc2c(c1)OCCO2)N/N=C/c1ccc(O)cc1O | nt | i | i | nt | i | nt
SMILES | S1P2 antag | GALR2 ag | GALR2 blocker | MRP reversal | MRP-1 activ | S1P2 ag
Cc1c(C)n(C)c2ccc(C(=O)NCc3cccs3)cc12 | nt | i | i | i | 5.5 | nt
O=C(c1cnn2c(C(F)(F)F)cc(-c3cccs3)nc12)N1CCN(C(c2ccccc2)c2ccccc2)CC1 | i | i | i | i | 8.3 | i
CN=c1scc(C)n1/N=C/c1ccc(O)c(O)c1O | i | i | i | i | 12 | i
Cc1nc2cc(-c3ccsc3-n3c(C)ccc3C)[nH]n2c(=O)c1Cl | i | i | i | i | 6.0 | i
[O-][N+]1=c2ccc(Nc3ccccc3)cc2=NC12CCCCC2 | 48 | i | i | i | i | i
Cc1ccc(Nc2nnc(-c3ccc(N4CCOCC4)c([N+](=O)[O-])c3)c3ccccc23)cc1 | nt | i | i | nt | 5.2 | nt
N#CCSc1n[nH]c2nc3c(c(=O)n12)C1(CCCC1)Cc1ccccc1-3 | nt | i | i | i | 5.0 | nt
COC(=O)c1sc(NC(=S)NC(=O)c2ccccc2)nc1C | nt | i | i | nt | i | nt
O=S(Cc1cc(Oc2ccccc2)nc(-c2ccccc2)n1)c1ccccc1 (configuration not stated) | i | i | i | nt | i | i
Cc1ccc(C)c(S(=O)(=O)N2CCN(CC(=O)NC(=O)NCc3ccccc3)CC2)c1 | i | i | i | nt | i | i
CC(C)CCn1c(=O)c2ccccc2n2c(CN(C)Cc3ccccc3)nnc12 | i | i | i | 61.5 | i | i
CCOC(=O)/C(=N\Nc1ccccc1Cl)N1CCN(Cc2ccccc2)CC1 | nt | i | i | nt | 5.1 | nt
COc1ccc(/C=N/Nc2cc(C)nc(NS(=O)(=O)c3ccc(C)cc3)n2)cc1 | nt | i | i | nt | i | nt
Cc1cccc2cc(CN(Cc3cccs3)S(=O)(=O)c3ccc4c(c3)OCCO4)c(=O)[nH]c12 | nt | i | i | nt | 9.3 | nt
CC(/C=C1\SC(=O)N(CC(=O)Nc2ccc(O)cc2)C1=O)=C\c1ccccc1 | nt | i | i | nt | 8.7 | nt
COc1ccc2c(c1)c1ncn(Cc3ccco3)c(=O)c1n2C | i | i | i | i | i | 19.2
Cc1ccc(-n2c(SCC(=O)Nc3cc(C)on3)nc3c([nH]c4ccccc43)c2=O)cc1 | i | i | i | i | i | 18
O=C(Cc1ccccc1F)Nc1cccc2cccnc12 | nt | i | i | nt | 5.9 | nt
COc1ccc(-c2nn(-c3ccccc3)cc2/C=N/NC(=O)c2ccc3c(c2)OCO3)cc1 | i | i | i | nt | i | i
COC(=O)c1cc(NS(=O)(=O)c2ccc(N3CCOCC3)c(N)c2)cc(C(=O)OC)c1 | nt | i | i | nt | i | nt
Nc1nc(Br)c2c(F)cccc2c1-c1ccc(F)cc1 | i | i | i | nt | i | 22.5
COc1ccc2nc(SCc3nc(N)nc(Nc4ccccc4)n3)[nH]c2c1 | i | i | i | i | i | 17
COC(=O)C1CCN(C(=O)COC(=O)CC(NC(C)=O)c2ccccc2)CC1 (configuration not stated) | i | i | i | nt | i | i
Cc1cc(C)nc(N/N=C/c2ccccc2)n1 | i | i | i | nt | i | i
N#C/C(=C/c1ccc(N2CCOCC2)o1)c1ccc(Br)cc1 | i | i | i | nt | i | i
SMILES | S1P2 antag | GALR2 ag | GALR2 blocker | MRP reversal | MRP-1 activ | S1P2 ag
COc1cccc(/C=N/NC(=O)CNC(=O)C2COc3ccccc3O2)c1O (configuration not stated) | nt | i | i | nt | 9.6 | nt
Cc1ccc(/C=C2/NC(=O)N(Cc3ccc(Br)cc3)C2=O)o1 | nt | 6.1 | i | nt | i | nt
CCc1nc(SCc2nc3ccccc3[nH]2)c2oc3ccccc3c2n1 | i | i | i | i | i | 35.9
Cc1cc(NC(=O)CN2C(=O)S/C(=C\c3ccccc3)C2=O)no1 | nt | i | i | nt | 5.1 | nt
COc1ccc(/C=C(\C#N)c2nc3ccc(C)cc3[nH]2)cc1Oc1ccc(C(F)(F)F)cc1[N+](=O)[O-] | i | i | i | nt | i | i
O=C(CN1C(=O)S/C(=C\c2ccc(Cl)cc2)C1=O)NNC(=O)c1ccccc1O | nt | i | i | nt | 7.7 | nt
